We go through 14 compounds from ChEMBL document CHEMBL1157539, “Thousands of chemical starting points for antimalarial lead identification” (Nature, 2010).

The term Inhibition denotes the relative decrease from the control value, in per cent. A high value points to a strong effect.

The experiment deals with Plasmodium falciparum. The experiment in a line: GSK_TCMDC: Inhibition of Plasmodium falciparum 3D7 in whole red blood cells, using parasite LDH activity as an index of growth. Test compounds present at 2uM. The format is functional.
Turning to `COc1ccc2c(Nc3ccc(N4CCN(C)CC4)cc3)cc(C)nc2c1`, the Inhibition stood at 100%.

Regarding `CCOc1cc(C)ccc1C1CCN(CCCCNC(=O)c2cnc(-c3ccc(C(F)(F)F)cc3)[nH]2)CC1`, the Inhibition came out at 95%.

As to `CCC(CC)n1cc2c(ccc3nc(N)nc(N)c32)n1`, the Inhibition was 91%.

As for `CC(C)Nc1nc(NCCc2c[nH]cn2)nc(NCc2cccc3ccccc23)n1`, the Inhibition is 90%.

In turn, `COc1cccc2cc(C(=O)N[C@@H](CC(C)C)C(=O)N[C@H](C=NNC(=O)OC(C)(C)C)CC(C)C)oc12` registered an Inhibition of 88%.

In turn, `CCOC(=O)NC1=NC(=N)N(OCCCOc2cc(Cl)c(Cl)cc2Cl)C(C)(C)N1` showed an Inhibition of 97%.

Turning to `COc1cc(NCCCNCC2c3ccccc3Oc3ccccc32)nc2ccccc12.O=C(O)C(F)(F)F`, the Inhibition came to 99%.

`Cc1[nH]c(C)c(-c2cccc(-c3ccc(OC(F)(F)F)cc3)c2)c(=O)c1Br` displayed an Inhibition of 97%.

Regarding `CCN1CCN(c2cc(C)c3cc(NC(=O)c4cccc([N+](=O)[O-])c4)ccc3n2)CC1`, the Inhibition came out at 99%.

For the compound `COc1ccc2[nH]c(C)cc(=NN=Cc3cc(C)ccc3O)c2c1`, the Inhibition came out at 100%.

Take `COc1cc2nc(Nc3ccc(Oc4ccccc4)cc3)nc(Nc3ccc(Oc4ccccc4)cc3)c2cc1OC`: the Inhibition was 95%.

The compound `Br.CC1(C)N=C(N)N=C(N)N1OCCCOc1cccc(C(=O)O)c1` registered an Inhibition of 94%.

On to `CN(C)c1ccc(CN2CCCC(CNC(=O)c3ccc(-c4cccc(C(F)(F)F)c4)s3)C2)cc1.O=C(O)C(F)(F)F` (centres undefined), for which the Inhibition came out at 89%.

As for `COc1ccc(Cl)cc1NC(=O)Nc1ccnc2ccccc12`, the Inhibition is 100%.
